# High-throughput results as filed in PubChem BioAssay.
# Shown are actives, neighbours in structure and some others; about 6.2% of the full set was active somewhere.
# Luc counter = blocks Kinase-Glo luciferase, a counter-screen artifact. AID 1379. Potency, µM (highest dose often 38.3 µM), most hits filed as inhibitors. Q27757. 0.28% of 200,000 active. Kinase-Glo luciferase, ATP luminescence, 8 min; note: nearly all actives have a fitted effect of over 60% in size
#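 Luminescence was the read-out, taken after 8-minute incubation at ambient temperature. Luciferase turned over luciferin with 10 uM ATP in imidazole pH 7.2 buffer containing KCl, MgCl2, Tween 20 and BSA.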
# Gal4-VP16 FLuc = counter-screen for ROR gamma inhibitors: Gal4-VP16 reporter; AID 2546; Drosophila S2 Gal4-VP16 UAS-luciferase, luminescence, 20 h; Potency, µM (titrated, usually from 53.6 µM), actives largely listed as inhibitors; 3.5% of 310,000 active;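 note: Gal4-VP16 expression switched on by copper sulfate through the metallothionein promoter; nearly all actives have a fitted effect of over 50% in size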
# RORgamma inh = ROR gamma (mouse) transcription inhibition; AID 2551; Drosophila S2 Gal4-RORgamma UAS-luciferase reporter, 20 h; 5.4% of 310,000 active; P51450; Potency, µM (series often up to 53.6 µM), hits mostly inhibitors; note: nearly all actives have a fitted effect of over 60% in size
# Target sequence (P51450 whole entry, looked up, the tested form may be a part): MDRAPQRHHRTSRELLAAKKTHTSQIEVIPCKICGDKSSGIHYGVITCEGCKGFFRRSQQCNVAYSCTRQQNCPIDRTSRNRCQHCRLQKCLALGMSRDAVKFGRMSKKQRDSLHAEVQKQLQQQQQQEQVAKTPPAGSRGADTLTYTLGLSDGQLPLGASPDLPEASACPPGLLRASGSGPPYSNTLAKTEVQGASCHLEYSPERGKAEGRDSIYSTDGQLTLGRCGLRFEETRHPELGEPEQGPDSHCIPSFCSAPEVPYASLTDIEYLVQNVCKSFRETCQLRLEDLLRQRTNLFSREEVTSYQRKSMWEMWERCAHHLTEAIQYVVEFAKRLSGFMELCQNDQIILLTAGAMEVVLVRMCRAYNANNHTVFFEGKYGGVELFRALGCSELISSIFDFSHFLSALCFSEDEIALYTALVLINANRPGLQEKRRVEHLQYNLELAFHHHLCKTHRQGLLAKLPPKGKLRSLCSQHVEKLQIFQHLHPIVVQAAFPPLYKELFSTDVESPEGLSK
#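 Schneider cells (Drosophila), stable Gal4 DBD–ROR gamma + UAS-luc; 1 hr cmpd preincubation; Cu2+ induction 700 uM final; 20 hr ambient; luminescence.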
# Hits are given with their value; 0 = inactive; ? = inconclusive; - = no result shown; [ ] = dose if it differs, or a comment. Calls come from the whole dose curve; as a rule, active = well fitted curve in the direction sought with a large enough effect; inconclusive = small, poorly fitted or top-dose-only effect, or another doubt; inactive = no such curve, though single readings can be large; an effect the other way counts as inactive or inconclusive.
SMILES,Luc counter,Gal4-VP16 FLuc,RORgamma inh
COCC(=O)N1CCC2(CCN(Cc3ccccc3OC)CC2)CC1,0,0,0
CC(=O)Nc1ccc(/C=N/Nc2nncc3ccccc23)cc1,-,0,0
N/C(COc1ccc(Cl)cc1Cl)=N\O,-,0,?
CN(C(=O)COC(=O)c1cc(S(=O)(=O)N2CCOCC2)c(Cl)cc1Cl)C1CCS(=O)(=O)C1 (stereo unspecified),0,0,0
CN[C@@H](c1ccncc1)[C@@H](NC)c1ccncc1,0[7.66 µM],-,-
Cc1ccc(S(=O)(=O)NCC2CCC(C(=O)NCCCN3CCCC3=O)CC2)cc1 (stereo unspecified),-,0,0
CCOC(=O)C(=Cc1ccc(-n2ccnc2)cc1)C(=O)OCC,0,?,?
COc1ccc(S(=O)(=O)N2CCc3ccccc32)cc1[N+](=O)[O-],-,0,0
Cc1cc(C(C)(C)CC(C)(C)C)ccc1OCCOCC[N+](C)(C)Cc1ccccc1,0,18µM,?
Cc1nn(-c2ccccn2)c(N)c1N=O,-,?,11µM
CCOC(=O)C1CCN(C(=O)c2cccnc2Oc2ccccc2)CC1,-,0,0
COc1ccc(OC)c(C2C(C(=O)c3ccccc3)=C(C)Nc3nc4ccccc4n32)c1 (stereo unspecified),0,0,7.1µM
COc1cc(OC)c(NC(=S)Nc2cccc(C(C)=O)c2)cc1Cl,0,0,?
COc1ccc(CN(C(=O)c2cc(=O)c3ccccc3o2)C2CCS(=O)(=O)C2)cc1 (stereo unspecified),-,0,0
CCCCCCNc1nc(-c2ccc(OC)cc2)c(CCC(=O)O)s1,0,16µM,?
COc1ccc(-c2cc(C(F)(F)F)n3ncc(C(=O)NCc4ccco4)c3n2)cc1,0,0,0
COCCNC(=O)C(=O)Nc1cc2c3c(c1)CCC(=O)N3CCC2,-,0,0
Cc1nc(Nc2nc(CSc3nc4ccccc4[nH]3)cc(=O)[nH]2)nc2ccccc12,0,?,?
O=C(N/N=C/c1cccc(O)c1)N/N=C/c1cccc(O)c1,-,0,0
Cc1ccc(SCc2nc(-c3ccccn3)no2)cc1,0,0,0
c1ccc(Nc2cccc3ccccc23)cc1,-,0,0
CC(=O)Oc1cc(-c2coc3cc(OC(C)=O)c(OC(C)=O)c(OC(C)=O)c3c2=O)cc(OC(C)=O)c1OC(C)=O,0,0,0
CCCCCC(=O)NC(=S)Nc1cccc(C(C)=O)c1,0,?,2.82µM
CCC(=O)NC(=S)Nc1ccccc1C(=O)NC1CCCCC1,0,?,0
O=C(c1cccc(N2C(=O)C3C4C=CC(C4)C3C2=O)c1)N1CCN(c2ccccc2F)CC1 (stereo unspecified),-,0,0
SMILES,Luc counter,Gal4-VP16 FLuc,RORgamma inh
CCOC(=O)C(Cc1ccccc1)c1ccnc2nc(N)nn12 (stereo unspecified),0,0,0
C/C(=N\NC(=O)c1cccc(O)c1)c1ccc(NC(=O)Cc2ccccc2)cc1,-,0,0
COc1ccc(-n2c(=S)[nH]c3ccccc3c2=S)cc1,-,0.71µM,0.5µM
Oc1c(Cl)cc(Cl)cc1/C=N/c1nc(-c2ccc(Cl)cc2)cs1,-,0,0
CCOCCCNc1ncnc2c1[nH]c1ccccc12,0,?,0
CC(=O)c1sc(Nc2nc(C)cc(C)n2)nc1C,0,0,0
Cn1cccc1-c1cc(C(=O)N/N=C/c2cccc(O)c2)[nH]n1,0,0,0
Cc1[nH]nc2c1C(c1ccco1)C(C#N)=C(N)O2 (stereo unspecified),0,0,?
COc1ccc(/C=N/NC(=S)NC2CCS(=O)(=O)C2)cc1 (stereo unspecified),-,4.5µM,7.1µM
CCOC(=O)C(C)Oc1cccc2c(=O)n(CC(=O)N3CCN(C(=O)OCC)CC3)ccc12 (stereo unspecified),0,0,0
CCNC(=O)C1CC(=O)N(Cc2ccc3c(c2)OCO3)C(=Nc2ccc(F)cc2)S1 (stereo unspecified),0,0,0
Fc1cccc(NC(=S)Nc2cccnc2)c1,0,0,0
Cc1ccc(CC(=O)Nc2cc(C)ccn2)cc1,-,0,0
CC(NC(=O)c1ccc(C(F)(F)F)cc1)C(c1ccccc1)N1CCOCC1 (stereo unspecified),0,0,0
CCC(C)NC(=O)CNC(=S)N(Cc1ccccc1F)C1CCCCC1 (stereo unspecified),0,0,?
Cc1nn(C)c(C(=O)N/N=C/c2ccc(Br)cc2)c1Cl,0,?,?
O=C(Nc1ccc2c(c1)OCCO2)c1cccc(Cl)c1Cl,-,0,?
CCCn1c(C)nc2c(NC(C)CCCN(CC)CC)nc(C)nc21 (stereo unspecified),0,0,0
CCOC(=O)C1(Cc2ccccc2C)CCCN(C(=O)CCc2cccnc2)C1 (stereo unspecified),0,?,0
CCOC(=O)c1c(C)oc2c1c1c(c3ccccc32)OCN(Cc2ccccn2)C1,0,11.2µM,7.08µM
Cc1nc2cc(NCc3nc4ccccc4n3Cc3ccccc3)ccc2n1C,10µM,0,0
Cc1ccc(CN2CCN(CC(=O)NC(C)c3ccc4c(c3)OCCO4)C2=O)cc1 (stereo unspecified),0,0,0
Cc1ccc(CNC(=O)CCc2nc3ccccc3c(=O)[nH]2)cc1,0,0,0
CCNc1ccc(Br)cc(C(=O)/C=C/c2c(Cl)cccc2Cl)c1=O,0,?,10µM
COC(=O)CSc1nc(C)cc(Oc2ccccc2)n1,0,0,0
SMILES,Luc counter,Gal4-VP16 FLuc,RORgamma inh
CCOC(=O)c1cc(C)[nH]c(=S)c1C#N,0,0,?
Cc1ccccc1OCC(=O)NCCC1=CCCCC1,0,?,?
CCC(C(=O)O)C1OC(C(C)C(O)C(C)C(=O)C(CC)C2OC3(C=CC(O)C4(CCC(C)(C5CCC(O)(CC)C(C)O5)O4)O3)C(C)CC2C)C(C)CC1C (stereo unspecified),-,0.447µM,0.891µM
COCCCn1[nH]c2c3c(ccc2c1=O)C(=O)c1ccccc1C3=O,0,?,16µM
COc1ccc(N(C)C(=O)CN(C)S(=O)(=O)c2ccc3c(c2)c(=O)n(C)c(=O)n3C)c(OC)c1,-,0,0
Cc1ccc(C2CC(=O)Oc3cc(C)c(Br)c(C)c32)cc1 (stereo unspecified),0,0,0
Cc1cnc(NC(=O)CCNC(=O)c2ccccc2Cl)s1,0,0,0
Cc1cc(C)c2nc(NNC(=O)c3cc(-c4cccs4)nc4ccccc34)sc2c1,0,10µM,1.8µM
CCCNC(=S)Nc1cccc(C(F)(F)F)c1,0,?,10µM
CCc1cccc(C)c1NC(=S)NCc1ccccc1,0,31.6µM,3.55µM
CCn1ccnc1CN1CCc2c([nH]c3ccccc23)C1C(C)(C)C (stereo unspecified),0,?,4.5µM
O=C(N/N=C/c1cccc(O)c1)c1ccc2c(c1)OCCO2,-,6.3µM,3.2µM
COc1ccc(C(=O)O/N=C(\N)c2cccc(C)c2)cc1OC,-,?,1µM
O=C(Nc1ccc(Cl)cc1)Nc1ccccc1C(=O)O,12.6µM,11.2µM,7.08µM
CN1CCN(c2ncc3nc(-c4cccc(C#N)c4)c(=O)n(C[C@H]4CCCO4)c3n2)CC1,-,0,0
CC[C@H](C)N,-,0,0
COc1cc(/C=N/Nc2ccc(C(=O)O)cc2)ccc1O,0,2.2µM,2.8µM
O=S(=O)(NCc1ccccn1)c1ccccc1,0,0,0
CCC1=NN(C(=O)c2cccnc2)C(O)(C(F)(F)F)C1 (stereo unspecified),0,?,11µM
CCc1nc2sc3c(c2c(=S)[nH]1)CC(C)(C)OC3,-,6.3µM,2µM
CCCCCCCCCCOC(=O)NC1CCS(=O)(=O)C1 (stereo unspecified),0,?,?
